Assay results as given in PubChem BioAssay AID1159580 (chemical genetic matrix, 2015).
Several values for one entry are separate records, joined by “and”; a condition that tells them apart may be missing. Identical values can stand only once. Hit rate of the full screen: of about 5,500 compounds, about 2,000 (36%) were called active. Roughly 18% stayed inconclusive and do not appear here. Cut-off read from the data, not from the text of the source: active = normalized growth mostly below about 0.91 (no sharp cut-off); inconclusive = no clear call, values can overlap the other calls; inactive = mostly above about 0.92. The list shows a part of the results.

Assay: chemical genetic growth profiling, strain panel (AID 1159580);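 note: tested at 20 µM; growth read once vehicle control cultures reached saturation at 30 °C; 1 = growth at the plate median or of vehicle wells; lower values mean less growth of the strain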
Conditions: S. cerevisiae deletion strains, growth OD

Measured: normalized growth

OCCN1CCN(CCCN2c3ccccc3Sc3ccc(Cl)cc32)CC1
active: locus YAL026C, strain drs2, stronger effect = lower value 0.674 | locus YDR137W, strain rgp1, stronger effect = lower value 1.33 [resistant]
inactive: locus YAL013W, strain DEP1, stronger effect = lower value 1.02 and 1.01 | locus YAL021C, strain ccr4, stronger effect = lower value 1 | locus YAL030W, strain snc1, stronger effect = lower value 1.01 | locus YAL040C, strain CLN3, stronger effect = lower value 0.984 | locus YBL061C, strain skt5, stronger effect = lower value 0.996 | locus YBR009C, strain hhf1, stronger effect = lower value 0.998 | locus YBR021W, strain FUR4, stronger effect = lower value 0.988 | locus YBR023C, strain chs3, stronger effect = lower value 0.996 | locus YBR171W, strain sec66, stronger effect = lower value 1.01 | locus YBR229C, strain ROT2, stronger effect = lower value 1.01 | locus YBR231C, strain swc5, stronger effect = lower value 1 | locus YBR279W, strain paf1, stronger effect = lower value 0.998 | locus YCL011C, strain gbp2, stronger effect = lower value 0.997 | locus YCL016C, strain dcc1, stronger effect = lower value 0.994 | locus YCL029C, strain bik1, stronger effect = lower value 0.984 | locus YCL061C, strain MRC1 (second series), stronger effect = lower value 1.01 | locus YCL061C, strain MRC1, stronger effect = lower value 1 | locus YCL069W, strain vba3, stronger effect = lower value 1.01 | locus YCR088W, strain abp1, stronger effect = lower value 1.01 | locus YDL005C, strain med2, stronger effect = lower value 1.01 | locus YDL035C, strain GPR1, stronger effect = lower value 0.996 | locus YDL040C, strain nat1, stronger effect = lower value 1 | locus YDL074C, strain BRE1, stronger effect = lower value 0.955 | locus YDL101C, strain DUN1, stronger effect = lower value 1.01 | locus YDL134C, strain PPH21, stronger effect = lower value 1.02 | locus YDL185W, strain tfp1, stronger effect = lower value 0.996 | locus YDL192W, strain arf1, stronger effect = lower value 1.01 | locus YDR001C, strain nth1, stronger effect = lower value 1 | locus YDR069C, strain doa4, stronger effect = lower value 0.987 | locus YDR101C, strain arx1, stronger effect = lower value 0.959 | locus YDR150W, strain NUM1, stronger effect = lower value 1.03 | locus YDR159W, strain sac3, stronger effect = lower value 1.01 | locus YDR162C, strain NBP2, stronger effect = lower value 1 | locus YDR195W, strain ref2 1.12 | locus YDR297W, strain sur2, stronger effect = lower value 0.997 | locus YDR318W, strain mcm21, stronger effect = lower value 0.966 | locus YDR334W, strain swr1, stronger effect = lower value 1 | locus YDR335W, strain msn5, stronger effect = lower value 1 | locus YDR363W, strain ESC2, stronger effect = lower value 0.995 | locus YDR388W, stronger effect = lower value 0.979 | locus YDR392W, strain spt3, stronger effect = lower value 0.998 | locus YDR502C, strain sam2, stronger effect = lower value 0.96 | locus YEL003W, strain gim4, stronger effect = lower value 0.988 | locus YEL037C, strain rad23, stronger effect = lower value 1 | locus YEL061C, strain CIN8 (second series), stronger effect = lower value 1 | locus YEL061C, strain CIN8, stronger effect = lower value 1.01 | locus YER002W, strain NOP16, stronger effect = lower value 1.04 | locus YER015W, strain faa2, stronger effect = lower value 1 | locus YER016W, strain bim1, stronger effect = lower value 1 | locus YER110C, stronger effect = lower value 0.998 | locus YER111C, strain swi4, stronger effect = lower value 1 | locus YER155C, strain BEM2 (second series), stronger effect = lower value 0.971 | locus YER155C, strain BEM2, stronger effect = lower value 1.03 | locus YER167W, strain BCK2, stronger effect = lower value 1.01 | locus YFR010W, strain ubp6, stronger effect = lower value 0.976 | locus YGL078C, strain dbp3, stronger effect = lower value 0.994 | locus YGL086W, strain mad1, stronger effect = lower value 0.993 | locus YGL167C, strain pmr1, stronger effect = lower value 0.989 | locus YGL173C, strain kem1, stronger effect = lower value 0.972 | locus YGL227W, strain vid30, stronger effect = lower value 1.01 | locus YGL240W, strain doc1, stronger effect = lower value 1.04 | locus YGL248W, strain PDE1, stronger effect = lower value 1.02 | locus YGL253W, strain hxk2, stronger effect = lower value 0.997 | locus YGR078C, strain PAC10, stronger effect = lower value 0.997 and 0.999 | locus YGR135W, strain pre9, stronger effect = lower value 0.958 | locus YGR229C, strain SMI1, stronger effect = lower value 0.958 | locus YGR252W, strain gcn5, stronger effect = lower value 0.931 | locus YHR013C, strain ard1, stronger effect = lower value 0.995 | locus YHR027C, strain rpn1, stronger effect = lower value 0.988 | locus YHR030C, strain SLT2, stronger effect = lower value 1.02 and 0.987 | locus YHR079C, strain IRE1 (second series), stronger effect = lower value 0.984 | locus YHR079C, strain IRE1, stronger effect = lower value 0.993 | locus YHR094C, strain hxt1, stronger effect = lower value 0.992 | locus YHR129C, strain ARP1, stronger effect = lower value 1.01 | locus YHR142W, strain chs7, stronger effect = lower value 1.01 | locus YHR200W, strain rpn10, stronger effect = lower value 0.986 | locus YIL066C, strain RNR3, stronger effect = lower value 0.998 | locus YIL073C, strain SPO22, stronger effect = lower value 1.01 | locus YIL125W, strain kgd1, stronger effect = lower value 0.991 | locus YIR030C, strain dcg1, stronger effect = lower value 0.997 | locus YJL092W, strain hpr5, stronger effect = lower value 1 | locus YJL095W, strain BCK1 (second series), stronger effect = lower value 1 | locus YJL095W, strain BCK1, stronger effect = lower value 0.977 and 0.981 | locus YJL115W, strain asf1, stronger effect = lower value 1 | locus YJL129C, strain trk1, stronger effect = lower value 1.01 | locus YJL134W, strain LCB3, stronger effect = lower value 1.01 | locus YJL154C, strain vps35, stronger effect = lower value 1.01 | locus YJL164C, strain tpk1, stronger effect = lower value 0.988 | locus YJL166W, strain qcr8, stronger effect = lower value 1.01 | locus YJL168C, strain set2, stronger effect = lower value 0.991 | locus YJL187C, strain SWE1 (second series), stronger effect = lower value 1 | locus YJL187C, strain SWE1, stronger effect = lower value 1 | locus YJR043C, strain POL32, stronger effect = lower value 1.02 | locus YJR066W, strain TOR1, stronger effect = lower value 0.954
